Targets with a hit are over-represented here; the source holds about 8,800 in all. About 0.5% of all pairs of compound and target were hits. Unmarked numbers belong to inactive results.

Sequence of UniProt O60825 (O60825 whole entry, looked up): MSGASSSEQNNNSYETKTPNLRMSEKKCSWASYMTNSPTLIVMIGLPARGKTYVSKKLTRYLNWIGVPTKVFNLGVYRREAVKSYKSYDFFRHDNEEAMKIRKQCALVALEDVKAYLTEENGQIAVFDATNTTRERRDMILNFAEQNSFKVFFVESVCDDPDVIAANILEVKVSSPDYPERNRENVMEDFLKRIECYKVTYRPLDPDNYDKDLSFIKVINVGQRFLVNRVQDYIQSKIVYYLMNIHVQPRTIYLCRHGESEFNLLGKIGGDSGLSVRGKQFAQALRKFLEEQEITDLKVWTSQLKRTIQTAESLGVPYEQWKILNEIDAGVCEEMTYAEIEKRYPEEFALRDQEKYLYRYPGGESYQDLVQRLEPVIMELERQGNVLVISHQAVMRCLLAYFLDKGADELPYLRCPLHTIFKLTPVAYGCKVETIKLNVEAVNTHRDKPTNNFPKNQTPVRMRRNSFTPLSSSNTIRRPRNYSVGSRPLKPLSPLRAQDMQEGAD
Sequence of UniProt Q9H4Z3 (Q9H4Z3 whole entry, looked up): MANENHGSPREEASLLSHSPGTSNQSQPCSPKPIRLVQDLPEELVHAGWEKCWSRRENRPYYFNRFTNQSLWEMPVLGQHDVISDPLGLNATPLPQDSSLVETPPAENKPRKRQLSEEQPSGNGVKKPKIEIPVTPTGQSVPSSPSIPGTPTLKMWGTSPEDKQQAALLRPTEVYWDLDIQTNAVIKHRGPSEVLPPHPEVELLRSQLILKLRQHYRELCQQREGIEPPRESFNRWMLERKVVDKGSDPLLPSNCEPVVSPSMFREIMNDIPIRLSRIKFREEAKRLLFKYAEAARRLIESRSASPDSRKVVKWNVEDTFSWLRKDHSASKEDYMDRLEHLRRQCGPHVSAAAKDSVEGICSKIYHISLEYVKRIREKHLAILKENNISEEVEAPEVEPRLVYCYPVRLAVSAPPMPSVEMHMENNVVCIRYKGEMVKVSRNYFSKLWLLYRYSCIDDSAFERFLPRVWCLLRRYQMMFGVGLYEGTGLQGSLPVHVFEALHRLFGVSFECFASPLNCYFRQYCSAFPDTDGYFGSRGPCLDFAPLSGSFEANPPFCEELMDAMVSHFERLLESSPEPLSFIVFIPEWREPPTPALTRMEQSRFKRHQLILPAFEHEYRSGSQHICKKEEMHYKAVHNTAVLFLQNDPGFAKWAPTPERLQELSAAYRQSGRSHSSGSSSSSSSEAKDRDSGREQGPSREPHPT
Sequence of UniProt Q86UU1 (Q86UU1 whole entry, looked up): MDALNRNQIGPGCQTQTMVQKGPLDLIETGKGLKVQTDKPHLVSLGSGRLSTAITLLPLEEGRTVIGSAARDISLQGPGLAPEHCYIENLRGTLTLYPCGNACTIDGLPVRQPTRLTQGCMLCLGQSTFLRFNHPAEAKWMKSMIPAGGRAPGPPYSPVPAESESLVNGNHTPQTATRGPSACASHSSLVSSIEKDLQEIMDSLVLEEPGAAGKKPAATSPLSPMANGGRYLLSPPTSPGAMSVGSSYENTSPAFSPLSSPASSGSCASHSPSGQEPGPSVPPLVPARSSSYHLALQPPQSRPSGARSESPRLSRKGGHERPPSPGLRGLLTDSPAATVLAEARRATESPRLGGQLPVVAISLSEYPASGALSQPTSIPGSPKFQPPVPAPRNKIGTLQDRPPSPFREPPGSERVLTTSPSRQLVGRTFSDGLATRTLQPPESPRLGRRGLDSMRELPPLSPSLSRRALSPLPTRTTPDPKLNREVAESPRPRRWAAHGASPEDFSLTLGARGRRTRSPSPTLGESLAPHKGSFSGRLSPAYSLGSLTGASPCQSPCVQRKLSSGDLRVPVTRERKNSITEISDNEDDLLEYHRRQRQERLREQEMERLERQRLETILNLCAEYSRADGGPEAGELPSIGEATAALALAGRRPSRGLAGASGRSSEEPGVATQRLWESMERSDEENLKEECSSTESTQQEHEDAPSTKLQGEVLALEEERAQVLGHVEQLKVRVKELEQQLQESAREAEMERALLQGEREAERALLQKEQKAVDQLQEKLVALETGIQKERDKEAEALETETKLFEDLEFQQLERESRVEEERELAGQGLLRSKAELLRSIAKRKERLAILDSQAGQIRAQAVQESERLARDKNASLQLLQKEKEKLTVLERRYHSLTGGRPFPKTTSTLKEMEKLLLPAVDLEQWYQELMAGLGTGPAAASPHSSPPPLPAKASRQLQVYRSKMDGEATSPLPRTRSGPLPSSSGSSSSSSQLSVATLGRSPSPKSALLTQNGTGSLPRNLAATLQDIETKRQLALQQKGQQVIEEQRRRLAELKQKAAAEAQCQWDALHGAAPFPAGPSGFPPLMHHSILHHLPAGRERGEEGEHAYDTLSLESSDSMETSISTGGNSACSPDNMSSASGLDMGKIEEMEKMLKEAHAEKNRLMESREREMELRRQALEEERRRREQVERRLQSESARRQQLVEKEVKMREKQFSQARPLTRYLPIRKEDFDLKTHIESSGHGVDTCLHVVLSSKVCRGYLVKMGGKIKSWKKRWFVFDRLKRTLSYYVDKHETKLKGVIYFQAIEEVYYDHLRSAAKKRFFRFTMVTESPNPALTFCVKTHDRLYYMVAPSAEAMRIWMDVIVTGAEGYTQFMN
Sequence of UniProt Q14671 (Q14671 whole entry, looked up): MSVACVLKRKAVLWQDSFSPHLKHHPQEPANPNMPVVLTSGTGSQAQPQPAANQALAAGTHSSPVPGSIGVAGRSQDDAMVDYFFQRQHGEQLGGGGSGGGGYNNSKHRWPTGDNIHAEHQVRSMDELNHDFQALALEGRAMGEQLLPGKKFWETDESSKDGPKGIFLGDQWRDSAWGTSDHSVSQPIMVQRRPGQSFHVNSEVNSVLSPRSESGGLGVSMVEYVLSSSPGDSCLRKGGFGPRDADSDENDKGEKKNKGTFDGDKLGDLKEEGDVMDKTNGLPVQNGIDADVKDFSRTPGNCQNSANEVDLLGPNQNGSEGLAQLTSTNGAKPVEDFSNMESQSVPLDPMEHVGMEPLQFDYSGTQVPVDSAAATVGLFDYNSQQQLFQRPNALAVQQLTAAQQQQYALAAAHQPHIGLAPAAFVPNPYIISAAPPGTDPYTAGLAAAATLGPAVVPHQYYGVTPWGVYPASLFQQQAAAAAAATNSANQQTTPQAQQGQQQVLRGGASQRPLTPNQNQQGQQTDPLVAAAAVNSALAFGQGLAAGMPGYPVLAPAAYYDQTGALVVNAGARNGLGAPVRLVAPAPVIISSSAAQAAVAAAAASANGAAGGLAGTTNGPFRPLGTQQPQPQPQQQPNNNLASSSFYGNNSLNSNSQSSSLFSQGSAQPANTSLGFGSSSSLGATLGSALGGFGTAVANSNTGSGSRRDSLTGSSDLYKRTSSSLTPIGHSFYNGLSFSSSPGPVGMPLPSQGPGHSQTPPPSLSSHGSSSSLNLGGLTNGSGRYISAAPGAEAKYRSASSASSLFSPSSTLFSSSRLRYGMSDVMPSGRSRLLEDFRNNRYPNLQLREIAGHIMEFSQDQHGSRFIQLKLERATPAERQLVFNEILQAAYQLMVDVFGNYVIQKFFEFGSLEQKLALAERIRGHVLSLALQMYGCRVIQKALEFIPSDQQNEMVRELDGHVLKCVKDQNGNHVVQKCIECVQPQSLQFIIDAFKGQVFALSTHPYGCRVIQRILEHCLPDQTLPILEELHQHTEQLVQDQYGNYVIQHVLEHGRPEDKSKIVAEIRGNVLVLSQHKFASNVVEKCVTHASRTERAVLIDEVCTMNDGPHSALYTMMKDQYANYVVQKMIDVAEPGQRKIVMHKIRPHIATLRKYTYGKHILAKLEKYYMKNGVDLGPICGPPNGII
Sequence of UniProt Q8TD55 (Q8TD55 whole entry, looked up): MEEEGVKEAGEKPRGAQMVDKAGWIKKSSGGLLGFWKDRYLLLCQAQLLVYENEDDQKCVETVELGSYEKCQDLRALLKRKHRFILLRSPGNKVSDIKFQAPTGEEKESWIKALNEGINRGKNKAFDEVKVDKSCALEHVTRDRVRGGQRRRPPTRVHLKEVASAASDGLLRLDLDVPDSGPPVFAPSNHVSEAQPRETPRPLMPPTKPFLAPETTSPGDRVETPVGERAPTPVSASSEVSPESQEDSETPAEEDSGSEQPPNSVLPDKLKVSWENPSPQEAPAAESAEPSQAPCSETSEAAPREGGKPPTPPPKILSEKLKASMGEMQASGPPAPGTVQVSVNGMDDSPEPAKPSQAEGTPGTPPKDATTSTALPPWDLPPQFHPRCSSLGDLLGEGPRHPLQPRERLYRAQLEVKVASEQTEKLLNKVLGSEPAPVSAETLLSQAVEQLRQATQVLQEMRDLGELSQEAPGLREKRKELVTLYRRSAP
Sequence of UniProt Q96PU8 (Q96PU8 whole entry, looked up): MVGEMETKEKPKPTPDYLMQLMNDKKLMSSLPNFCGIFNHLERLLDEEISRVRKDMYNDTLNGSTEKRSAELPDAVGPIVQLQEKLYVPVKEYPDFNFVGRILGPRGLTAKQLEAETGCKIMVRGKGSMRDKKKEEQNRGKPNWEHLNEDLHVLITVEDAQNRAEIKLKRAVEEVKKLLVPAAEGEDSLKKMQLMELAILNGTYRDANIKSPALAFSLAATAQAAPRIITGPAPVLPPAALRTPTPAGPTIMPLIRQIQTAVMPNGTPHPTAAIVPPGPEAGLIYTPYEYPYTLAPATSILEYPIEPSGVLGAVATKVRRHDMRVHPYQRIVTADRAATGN
Sequence of UniProt Q9H0N5 (Q9H0N5 whole entry, looked up): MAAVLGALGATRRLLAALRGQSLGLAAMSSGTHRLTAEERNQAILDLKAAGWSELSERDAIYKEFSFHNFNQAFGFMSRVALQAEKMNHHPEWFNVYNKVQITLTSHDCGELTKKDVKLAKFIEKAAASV
Sequence of UniProt Q03393 (Q03393 whole entry, looked up): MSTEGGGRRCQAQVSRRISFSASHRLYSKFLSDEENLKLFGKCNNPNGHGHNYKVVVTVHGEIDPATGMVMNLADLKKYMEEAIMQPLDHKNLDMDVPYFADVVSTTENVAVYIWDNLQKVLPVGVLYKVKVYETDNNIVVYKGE
Sequence of UniProt Q9Y244 (Q9Y244 whole entry, looked up): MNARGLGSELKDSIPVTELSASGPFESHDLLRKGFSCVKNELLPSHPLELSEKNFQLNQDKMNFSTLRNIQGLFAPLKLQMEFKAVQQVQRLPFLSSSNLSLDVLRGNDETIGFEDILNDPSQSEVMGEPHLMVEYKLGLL

Compound in the assay: CC1=CC=C(C=C1)SC2=C3C=C(SC3=CN=C2)C(=O)N
Briefly: log2 fold change, soluble protein after heating vs DMSO (PISA); higher = thermal stabilisation; K562 lysate, 10 uM; active = over 0.2 and 3.5 SD of the protein, either way, in both replicates (recomputed). In short, it runs like this:
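Thermal stability, expressed as log-two fold change relative to solvent controls, is given from duplicates. Crude K562 extract in PBS pH 7.4 with 1 mM MgCl2, at 1 mg/mL protein, was treated with 10 μM compound for 30 min and heated in aliquots for 3 min across 48°C-58°C. After pooling, adjustment to 0.5% NP-40 at 4°C and centrifugation at 21,000xg for 90 min, supernatant protein was measured by TMTpro 16plex LC-MS/MS with channel sums equalised.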
Turning to PFDN2 (UniProt Q9UHV9), the log2 fold change was -0.022.

For PUM1 isoform 3 (UniProt Q14671), the log2 fold change is 0.014. Consider POLR2G (UniProt P62487), for which the log2 fold change is -0.01.

Consider PRKCSH (UniProt K7ELL7), for which the log2 fold change is -0.052. As to PTK2 (UniProt Q05397), the log2 fold change is -0.128. In the case of PCIF1 (UniProt Q9H4Z3) it was -0.029. In the case of PIK3C3 (UniProt Q8NEB9) it was -0.056.

With PDIA4 (UniProt P13667), the log2 fold change is 0.007. In the case of PDCD4 (UniProt Q53EL6) it was 0.011; in that of QKI (UniProt Q96PU8), -0.023. In the case of PTS (UniProt Q03393) it was -0.017.

As to POMP (UniProt Q9Y244), the log2 fold change is -0.001. POLD3 (UniProt Q15054): the log2 fold change is -0.038. As to PI4KB (UniProt Q9UBF8), the log2 fold change is 0.012. Regarding PDE4DIP isoform 4 (UniProt Q5VU43), the log2 fold change was 0.017. In the case of PTPN6 isoform 4 (UniProt P29350) it was 0.054; in that of PGLS (UniProt O95336), 0.077; in that of PFKFB2 (UniProt O60825), -0.001. In the case of PSTPIP2 (UniProt Q9H939) it was -0.034; in that of PI4K2A (UniProt Q9BTU6), -0.009. In the case of PLEKHO2 (UniProt Q8TD55) it was -0.129.

For PLIN2 (UniProt Q99541), the log2 fold change is 0.

Take PHLDB1 (UniProt Q86UU1): the log2 fold change is 0.156.

Turning to PRKD3 (UniProt O94806), the log2 fold change is -0.077.

For PTPN23 (UniProt Q9H3S7), the log2 fold change is 0.012. In the case of PI4KA (UniProt P42356) it was -0.002; in that of PUF60 isoform 2 (UniProt Q9UHX1), 0.013. In the case of PKP3 isoform 2 (UniProt Q9Y446) it was 0.052. In the case of PCBP2 isoform 3 (UniProt Q15366) it was -0.017; in that of PTPN1 (UniProt P18031), 0.016. For PPP2R3C (UniProt Q969Q6), the log2 fold change was 0.196. In the case of PPT2 isoform 3 (UniProt Q9UMR5) it was -0.013; in that of PDCD6IP (UniProt Q8WUM4), -0.03; in that of PCBD2 (UniProt Q9H0N5), -0.03. In the case of PHKB isoform 3 (UniProt Q93100) it was -0.049. Turning to PFN1 (UniProt P07737), the log2 fold change is 0.002. For PIGO (UniProt Q8TEQ8), the log2 fold change is -0.158. With PYCR2 (UniProt Q96C36), the log2 fold change was -0.016.

As to POGK (UniProt Q9P215), the log2 fold change was 0.027.

Source of the values: the supplement of paper PMC10849652.
